Inhibition data for 98 compounds are collected here from PubChem BioAssay AID372 (MTDP, 2006).

The campaign covered roughly 100,000 compounds. About 770 (0.77%) were called active. For the sample, actives were picked, then their nearest neighbours and some compounds at random. Values without a mark were called inactive. No stated cut-off is given here; in the data, active means inhibition above about 50%; inactive means the rest.

In this test the target is Gag-Pol polyprotein (Human immunodeficiency virus type 1 group M subtype B (isolate HXB2)) (UniProt P04585). As to the kind of experiment: RNase H inhibition, HIV 1 Gag Pol polyprotein, FRET biochemical assay, screening (AID 372). The settings on record: HIV-1 RT RNase H, FRET RNA/DNA substrate fluorescence; at 10 µM; stronger effect = higher value.
Broadly, the inhibition is the drop in the measured response relative to a control, in per cent. Turning to `Cc1cc([N+](=O)[O-])ccc1-c1ccc(/C=C2/C(=O)NC(=O)N(c3ccccc3)C2=O)o1`, the inhibition was 17%.

Turning to `NNC(=O)COc1ccccc1-c1ccccc1`, the inhibition is 14%.

Turning to `O=c1c(C=NCC2CCCO2)c(C(F)(F)F)[nH]n1-c1nc2ccccc2s1` (stereo not drawn), the inhibition was 0%.

For `Cc1ccc([N+](=O)[O-])cc1-c1ccc(/C=C2/C(=O)NC(=O)N(C)C2=O)o1`, the inhibition is 27%.

Take `O=C(NN1C(=O)/C(=C/c2ccc(O)c(O)c2)SC1=S)c1ccc(Br)cc1`: the inhibition was 58% (active).

Consider `COc1ccc(OC)c(C(=S)N2CCOCC2)c1`, for which the inhibition was 11%.

As to `CCOC(=O)C1CCN(C(=O)COc2ccc(C)cc2C)CC1`, the inhibition was 4%.

As for `CCOC(=O)c1cnn2c(C(F)(F)F)c3c(nc12)-c1ccccc1CC3`, the inhibition was 7%.

On to `COC(=O)c1c(NC(=O)c2ccco2)sc(C)c1C`, for which the inhibition is 15%.

Consider `CCOc1ccc(NC(=O)CN(c2ccc(Br)cc2)S(=O)(=O)c2ccccc2)cc1`, for which the inhibition was 17%.

With `COc1ccc2oc(=O)c(C(=O)Nc3cccc(Cl)c3)cc2c1`, the inhibition was 5%.

In the case of `O=C(Nc1ccccc1)ON=C1c2ccccc2-c2ccccc21`, the inhibition was 42%.

Regarding `COc1ccccc1CC(=O)Nc1cc(C)ccn1`, the inhibition is 53% (active).

`NC(=S)N=Nc1c(O)[nH]c2ccc(F)cc12`: the inhibition is 9%.

Take `COc1cccc(OCCCN2CCCC2)c1`: the inhibition was 13%.

In the case of `O=C(O)c1ccccc1C(=O)Nc1ccc2c(c1)C(=O)c1ccccc1C2=O`, the inhibition was 0%.

In the case of `COc1cccc2cc(C(=O)O)c(=O)oc12`, the inhibition is 6%.

As for `Cc1ccccc1-c1nc2cc(NC(=O)Cc3ccc(Cl)cc3)ccc2o1`, the inhibition was 30%.

With `O=C(NC(=S)Nc1ccc(O)c(-c2nc3ccccc3o2)c1)c1ccc(F)cc1`, the inhibition was 56% (active).

Turning to `CCCCCN1C(=O)/C(=C2\SC(=S)N(c3ccc(Br)cc3)C2=O)c2ccccc21`, the inhibition is 16%.

As to `COc1ccc(C(=O)NC(=S)Nc2ccc(-c3nc4cc(C)ccc4o3)cc2)cc1Br`, the inhibition was 21%.

Regarding `O=C(N/N=C/c1cc([N+](=O)[O-])ccc1Cl)c1ccc(O)cc1`, the inhibition is 10%.

`COC(=O)c1cccc(-c2ccc(/C=C3\C(=O)N(c4ccc(S(N)(=O)=O)cc4)N=C3C)o2)c1`: the inhibition was 28%.

In the case of `COc1cc(Cc2ccc(N/C=C/C(=O)c3ccc(Br)cc3)c(OC)c2)ccc1N/C=C/C(=O)c1ccc(Br)cc1`, the inhibition is 25%.

Turning to `Cc1cc2nn(-c3ccccc3)nc2cc1N`, the inhibition was 50% (active).

Take `CC(/C=C/c1ccccc1)=N/NS(C)(=O)=O`: the inhibition was 3%.

`COc1ccc(C(=O)Nc2ccc3nn(-c4ccccc4)nc3c2)cc1[N+](=O)[O-]`: the inhibition was 18%.

As to `Cc1ccc(C(C)C)c(OCC(=O)Nc2cccc(Cl)c2C)c1`, the inhibition was 15%.

On to `O=C(N/N=C/c1cccc(O)c1O)c1ccccc1`, for which the inhibition was 31%.

In the case of `Cc1ccc2nc(-c3ccc(NC(=S)NC(=O)c4ccccc4)cc3)sc2c1`, the inhibition is 6%.

On to `N=C1S/C(=C\c2cc3c(cc2[N+](=O)[O-])OCO3)C(=O)N1c1ccc(F)cc1`, for which the inhibition was 55% (active).

As to `O=C(Nc1ccc(Cl)c(-c2nc3ccccc3s2)c1)c1ccccc1F`, the inhibition was 14%.

For the compound `CN1C(=O)/C(=C/c2ccc(O)c(O)c2)SC1=S`, the inhibition was 83% (active).

In the case of `C=CCN1C(=O)/C(=C\c2ccc(-c3ccc([N+](=O)[O-])cc3)o2)C(=O)NC1=S`, the inhibition was 10%.

For `Cc1c(N2C(=O)/C(=C/c3cccc([N+](=O)[O-])c3)SC2=S)c(=O)n(-c2ccccc2)n1C`, the inhibition was 13%.

For the compound `O=C1NC(=O)N(Cc2ccco2)C(=O)/C1=C\C=C\c1ccccc1`, the inhibition was 52% (active).

Regarding `O=C1/C(=C\c2ccc(-c3ccccc3[N+](=O)[O-])o2)SC(=S)N1C1CCS(=O)(=O)C1` (stereo not drawn), the inhibition is 23%.

As to `O=C(Cc1ccccc1)Nc1ccc2oc(-c3cccc(Cl)c3)nc2c1`, the inhibition is 6%.

For the compound `CC(C)(C)c1ccc(Oc2ccc3noc4c3c2C(=O)c2ccccc2-4)cc1`, the inhibition was 50% (active).

With `Cc1ccc2nc3c(N)c(Cl)cc4c3c(c2c1)-c1ccccc1C4=O`, the inhibition was 56% (active).

On to `CCN(Cc1ccccc1)C(=O)c1ccccc1C`, for which the inhibition is 6%.

On to `CCOc1cc(/C=C2\SC(=S)N(/N=C/c3ccc(O)c(OCC)c3)C2=O)ccc1O`, for which the inhibition is 20%.

As to `COc1cc(/C=N/N2C(=O)C3C4C=CC(C4)C3C2=O)cc(I)c1O` (stereo not drawn), the inhibition was 56% (active).

Consider `COc1ccc(CNC(=O)CN(Cc2ccccc2)S(=O)(=O)c2ccccc2)cc1`, for which the inhibition was 10%.

`COc1ccc(-n2nc3ccc(NC(=O)COc4ccccc4Cl)cc3n2)cc1`: the inhibition was 32%.

As for `Cc1ccc(C(=O)c2cccc(C(=O)c3ccc(C)c(C)c3)c2)cc1C`, the inhibition was 8%.

For `CN1CCN(C2=NC(=O)/C(=C/c3ccc4c(c3)OCO4)S2)CC1`, the inhibition is 8%.

On to `O=C(Nc1ccc(Cl)c(-c2nc3ccccc3o2)c1)c1ccc(Br)cc1`, for which the inhibition was 55% (active).

In the case of `O=C(N/N=C/c1cccc(Cl)c1Cl)c1ccc(O)cc1`, the inhibition is 0%.

`O=C1C(N2CCOCC2)=C/C(=N\S(=O)(=O)c2ccc(Cl)cc2)c2ccccc21`: the inhibition is 61% (active).

As for `COc1ccccc1NC(=O)CCN1C(=O)/C(=C/c2ccc(C)cc2)SC1=S`, the inhibition was 11%.

For the compound `O=C(Nc1ccc(Cl)c(Cl)c1)OCCOc1cccc(Br)c1`, the inhibition is 44%.

As for `CCCn1c(O)c(N=NC(=O)C2COc3cc4ccccc4cc3O2)c2ccccc21` (stereo not drawn), the inhibition is 34%.

With `COc1ccc2oc(=O)c(-c3csc(Nc4ccccc4)n3)cc2c1`, the inhibition was 17%.

For `CC(C)=NNC(=O)C(=O)Nc1ccc(Cl)c(Cl)c1`, the inhibition was 12%.

Take `O=C(Nc1ccc(S(=O)(=O)N2CCCCCC2)cc1)c1ccc(Cl)cc1Cl`: the inhibition was 8%.

Turning to `COc1cc(NC(=O)c2ccccc2F)ccc1NC(=O)c1cc2ccccc2o1`, the inhibition was 24%.

In the case of `Cc1ccc(OCCOc2cccc(/C=C3/SC(=S)NC3=O)c2)cc1`, the inhibition is 56% (active).

Consider `O=C(Nc1ccc2oc(-c3cccc(I)c3)nc2c1)c1ccc2c(c1)OCCO2`, for which the inhibition was 56% (active).

Consider `Cc1cc(C)nc(SCC(=O)c2ccc(F)cc2)n1`, for which the inhibition was 13%.

As for `N=C1/C(=C/c2ccc(-c3ccccc3)o2)C(=O)N=C2SC(c3ccccc3)=NN12`, the inhibition was 2%.

As for `N#C/C(=C/c1ccc(Sc2ccccc2)o1)C(=O)NCc1ccccc1`, the inhibition is 25%.

On to `O=C1NC(=S)S/C1=C\c1ccccc1OCCOc1ccccc1Cl`, for which the inhibition is 46%.

`O=C(c1cccs1)N1CCN(c2ccc([N+](=O)[O-])cc2)CC1`: the inhibition is 4%.

Turning to `CC1(C)NC(=O)N(CC(O)COc2cccc(OCC(O)CN3C(=O)NC(C)(C)C3=O)c2)C1=O` (stereo not drawn), the inhibition is 11%.

In the case of `Cc1cccc(C)c1OCCOc1ccc(C=C2C(=O)NC(=S)NC2=O)cc1`, the inhibition was 36%.

As for `O=C(Nc1ccc(S(=O)(=O)N2CCCCC2)cc1)c1ccccc1Cl`, the inhibition was 57% (active).

For the compound `COc1ccc(-c2csc(/C(C#N)=C/c3ccc(O)cc3)n2)cc1OC`, the inhibition is 24%.

With `CCOC(=O)c1c(NC(=O)c2ccc(S(=O)(=O)N3CCCCCC3)cc2)sc2c1CCC2`, the inhibition is 6%.

With `COc1ccc(C(=O)CSc2nc3c(c(-c4ccc(C)o4)c2C#N)CCCC3)cc1`, the inhibition is 15%.

On to `Fc1ccc(CN2CCc3c([nH]c4ccccc34)C2)cc1`, for which the inhibition is 0%.

With `O=C(NCc1ccc(Cl)cc1)c1ccco1`, the inhibition was 0%.

In the case of `Cc1ccc(C(=O)/C=C/c2ccc(OCc3ccccc3)cc2)cc1`, the inhibition was 4%.

Consider `O=C(N/N=C/c1ccccc1Cl)c1cccc(Cl)c1`, for which the inhibition is 8%.

For `Cn1c(SC/C=C/c2ccccc2)nc2sc3c(c2c1=O)CCC3`, the inhibition is 2%.

Take `Cc1c(NC(=O)c2cc([N+](=O)[O-])ccc2Cl)cccc1-c1nc2ccccc2s1`: the inhibition is 6%.

On to `CCOc1ccccc1N(CC(=O)N/N=C(\C)c1cccc(NC(=O)c2ccccc2)c1)S(=O)(=O)c1ccccc1`, for which the inhibition was 5%.

For `O=C1NC(=O)N(Cc2ccco2)C(=O)/C1=C\c1ccc(-c2ccc(C(=O)O)cc2)o1`, the inhibition was 35%.

As for `CC(=O)Nc1ccccc1NC(=O)c1cccc(F)c1`, the inhibition was 0%.

For `O=C(/C=C/c1ccc(-c2ccc(Cl)c(Cl)c2)o1)c1ccco1`, the inhibition was 2%.

On to `CCc1ccc(-n2nc(C)c3c(C)cc(=O)oc32)cc1`, for which the inhibition is 7%.

As to `O=C1OC(c2ccccc2)=C/C1=C/c1ccc([N+](=O)[O-])cc1`, the inhibition was 2%.

Regarding `O=C(COc1ccc(Cl)cc1Cl)Nc1ccc(NC(=O)COc2ccc(Cl)cc2Cl)cc1`, the inhibition was 52% (active).

On to `CCN(CC)C(=O)c1sc(NC(=O)/C=C/C(=O)O)c(C(=O)OC)c1C`, for which the inhibition is 70% (active).

Take `FC(F)(F)Oc1ccc(N=Cc2ccc(Br)s2)cc1`: the inhibition is 8%.

For `O=C(Nc1cccc(C(F)(F)F)c1)c1ccc(I)cc1`, the inhibition was 1%.

For `CC(=O)OCCN1C(=O)c2ccc(Oc3cccc(Oc4ccc5c(c4)C(=O)N(CCOC(C)=O)C5=O)c3)cc2C1=O`, the inhibition is 10%.

Consider `COc1ccc(OC)c(N(CC(=O)N(Cc2ccccc2)Cc2ccccc2)S(=O)(=O)c2ccccc2)c1`, for which the inhibition is 21%.

Regarding `COc1ccc2c(c1)C1C=CCC1C(C(=O)O)N2` (stereo not drawn), the inhibition is 25%.

Regarding `COc1ccc(OC)c(/C=C2/SC(=O)N(CNc3ccc(Br)cc3C)C2=O)c1`, the inhibition was 5%.

Take `COc1ccc(NC(=O)c2sc3cc(C)ccc3c2Cl)c(OC)c1`: the inhibition was 3%.

As for `Cc1ccc(C(=O)NC(=S)Nc2cc(Cl)c(Cl)cc2Cl)cc1`, the inhibition is 40%.

In the case of `O=[N+]([O-])c1ccc(N2CCN(S(=O)(=O)c3ccc4ccccc4c3)CC2)cc1N1CCCC1`, the inhibition was 5%.

Consider `COc1ccc(C(N)=O)cc1NC(=O)c1cccs1`, for which the inhibition was 0%.

With `Cc1ccc(-c2n[nH]c(=S)n2N=Cc2ccccc2OCC(=O)O)cc1`, the inhibition is 12%.

For `N#Cc1c(/N=C/c2cc(Br)ccc2Br)sc2c1CCCC2`, the inhibition was 15%.

Turning to `NC1=NC(=O)/C(=C/c2cc(Br)ccc2OCc2ccccc2)S1`, the inhibition was 9%.

On to `Cc1ccc(-c2nc3cc(NC(=O)c4ccc([N+](=O)[O-])o4)ccc3o2)cc1Br`, for which the inhibition was 54% (active).
